TWEAK-Fn14 inh: inhibitors of TWEAK-Fn14 signaling, primary screen, luciferase reporter cells, uHTS; TWEAK-stimulated Fn14 reporter cells, luciferase luminescence, 8 h; inhibition, % at 10 µM; 360,000 tested, 2% active; in the data active = inhibition above about 50%
LGR2 inh: inhibitors of bursicon-induced LGR2 CRE-luciferase signal, primary screen, cell-based, HEK293, CRE-luciferase reporter, bursicon stimulation | bursicon-stimulated, 4 h | 380,000 tested, 0.35% active | Drosophila bursicon receptor LGR2 (rickets) | inhibition, % at 9.99 µM;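 active = drop in luminescence signal, shown as inhibition above about 50% in the replicate tests, limit read from the data, passing the limit was not always enough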;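 note: agonist challenge used bursicon conditioned medium at about half maximal strength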
TROY signal inh: inhibitors of TROY-driven NF-kB signaling, primary screen, Q293 LMP1-TROYcd cells, NF-kB luciferase, uHTS; Q293 LMP1-TROYcd NF-kB luciferase reporter, 4 h; inhibition, % at 10 µM; 360,000 tested, 0.98% active;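 active = compounds whose plate-normalised and pattern-corrected inhibition of the luciferase reporter signal at the single screening dose is 50% or more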
EBV LMP1 NFkB: EBV LMP1-driven NF-kappaB luciferase reporter inhibitors, primary screen, cell-based, luminescence, single point; 350,000 tested, 0.69% active; LMP1-induced NF-kappaB luciferase reporter cells; inhibition, % at 12.5 µM; in the data active = inhibition above about 41%;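 note: 0% = neutral control wells and 100% = reference inhibitor control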
EWS-Fli inh: EWS/Fli-driven NR0B1 reporter inhibitors, primary screen, A673 cells, NR0B1 luciferase, luminescence, MLPCN library; AID 651661, 2012; 350,000 tested, 0.67% active; inhibition, % at 12.6 µM; viability-normalised;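 active = mean inhibition of at least 50% after viability correction, with every replicate also passing that limit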;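 note: firefly luciferase signal divided by Alamar Blue viability fluorescence both relative to DMSO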
Active calls of the source: *; / = no result given; ! = not active in a repeat. A selection: hits, their analogues and other compounds. The true share with any hit is near 2.5%.

SMILES | TWEAK-Fn14 inh | LGR2 inh | TROY signal inh | EBV LMP1 NFkB | EWS-Fli inh
Cc1snc(S(=O)(=O)/C(C#N)=N/Nc2ccc(C(F)(F)F)cc2)c1C#N | -16 | / | 52* | -4 | /
CCN(C(=O)CC(C)C)c1nnc(Cn2nnc3ccccc32)s1 | 13 | -1 | 9 | 14 | -49
COc1ccc(S(=O)(=O)N2CCCC(C(=O)NCc3ccco3)C2)cc1Cl (stereo not given) | 86* | 4 | -8 | 1 | /
O=C(Nc1ccc2c(c1)OCCO2)Nc1ccc2c(c1)OCO2 | 51* | 2 | -13 | -5 | 11
COC(=O)/C(=C1/Oc2cc(C)oc(=O)c2S1)C(F)(F)F | 98* | 42 | 20 | -10 | 54*
CCCCNC(=S)Nc1ccc(Cl)cc1 | 3 | 11 | -30 | 4 | 78*
CN1[C@H](C(=O)NCC(F)(F)F)[C@@H](CO)[C@@H]2Cn3c(ccc(-c4ccc(F)cc4)c3=O)[C@@H]21 | / | -2 | / | / | -6
O=C(CCN1C(=O)/C(=C/c2ccccc2)SC1=S)NCCCN1CCOCC1 | 13 | 7 | -17 | 1 | -17
CC(C)N=C(NC#N)SCc1ccccc1F | 15 | 9 | 3 | -8 | -2
CO[C@@H]1CN(C)C(=O)c2cc(NC(=O)C3CC3)ccc2OC[C@H](C)N(CC2CCOCC2)C[C@H]1C | / | 13 | / | / | -10
N#Cc1cccc(-c2ccc([C@@H]3[C@@H](CO)N4CCCCN(C(=O)Nc5ccccc5)C[C@@H]34)cc2)c1 | / | 2 | / | / | 23
Cc1nn(-c2ccccc2)c(N2CCCC2)c1/C=N/NC(=O)c1ccccc1O | 13 | 12 | -9 | 10 | /
Cc1nc(Nc2nc(-c3ccccc3)cc(=O)[nH]2)nc2ccccc12 | 2 | 63* | 13 | -2 | /
CC(C)Nc1nnc(SCC(=O)Nc2ccc3c(c2)C(=O)c2ccccc2C3=O)s1 | 59* | -9 | 24 | -21 | /
O=C(O)C[C@@H]1C[C@H]2c3cc(NC(=O)Cc4ccncc4)ccc3O[C@H]2[C@H](CO)O1 | / | -9 | / | / | -4
COC(=O)C(CC#Cc1ccc2c(c1)[C@]1(C(=O)N2)[C@H](C(=O)N2CCN(c3ncccn3)CC2)[C@H]2C(=O)O[C@H](c3ccccc3)[C@H](c3ccccc3)N2[C@@H]1c1ccc(O)cc1)C(=O)OC | / | / | / | / | 22
C[C@@H]1CN([C@@H](C)CO)C(=O)Cc2cc(NS(=O)(=O)c3ccc(Cl)cc3)ccc2O[C@H]1CN(C)C(=O)Nc1ccc2c(c1)OCO2 | / | -29 | / | / | -6
C[C@@H]1CCCCO[C@@H](CN(C)CC2CC2)[C@@H](C)CN([C@H](C)CO)C(=O)c2cc(NC(=O)Nc3ccc(C(F)(F)F)cc3)ccc2O1 | / | -25 | / | / | -3
COc1ccc(-c2ccnc3cc(C(=O)O)nn23)cc1 | 12 | -20 | 11 | 57* | 5
Cc1ccc(Cc2c(-c3ccco3)nc3c4ccccc4ccn23)cc1 | 81* | 11 | 47 | / | -30
O=C(c1ccco1)N1CCN(C2=NS(=O)(=O)c3ccccc32)CC1 | 86* | / | / | 2 | /
COc1ccc(-c2cc3ccc(OC)cc3cn2)cc1 | 86* | 67* | 42 | 22 | 58*
C[C@H]1CN([C@@H](C)CO)C(=O)c2cccc(NC(=O)C3CCOCC3)c2O[C@@H]1CN(C)S(=O)(=O)c1cccs1 | / | -6 | / | / | 2
COc1ccc(N2CCN(CCCn3c(=S)[nH]c4ccccc4c3=O)CC2)cc1 | -50 | 9 | -7 | 17 | -21
COc1cc(OC)c2c(-c3cccc(-c4cccc(C)c4)c3)cc(=O)oc2c1 | 14 | 4 | 17 | 3 | 54*
SMILES | TWEAK-Fn14 inh | LGR2 inh | TROY signal inh | EBV LMP1 NFkB | EWS-Fli inh
Cc1cc(N2CCN(C)CC2)nc2ccc(NC(=S)N3CCCCC3)cc12 | -8 | -35 | 54* | -3 | -5
CCc1cccc(NC(=O)O[C@H]2[C@H](OC(=O)Nc3ccc4c(c3)OCO4)[C@@H](OC(=O)Nc3ccc4c(c3)OCO4)[C@@H](OC)O[C@@H]2CO)c1 | / | / | / | / | 6
CO[C@H]1CN(C)C(=O)c2cc(NS(=O)(=O)c3ccc(Oc4ccccc4)cc3)ccc2OC[C@@H](C)NC[C@@H]1C | / | 5 | / | / | -3
COCC(=O)Nc1ccc2c(c1)[C@@H]1C[C@@H](CC(=O)N3CCOCC3)O[C@H](CO)[C@@H]1O2 | / | 2 | / | / | -4
O=C(Nc1cccc(C(=O)O)c1)Nc1cccc2ccccc12 | -23 | -6 | -42 | -10 | 6
Cc1nc(C)n(C(C)CNC(=O)c2ccco2)n1 (stereo not given) | 9 | -6 | -13 | 45* | 3
C[C@H](NC(=O)c1[nH]cnc1C(=O)Nc1ccc(CNC(=O)OC(C)(C)C)cc1)C(=O)OCc1ccccc1 | 52* | 0 | 74* | -1 | 10
Cc1ccc(NC(=O)C2C3C=CC4(O3)C2C(=O)N(CCN2CCOCC2)C4C(=O)NC2CCCCC2)cc1C (stereo not given) | 88* | 0 | -3 | 0 | -6
